Records with an inconclusive call do not appear. The source made the active and inactive calls. Unless noted, calls follow the shape of the dose curve; as a rule, active = well fitted curve in the direction sought with a large enough effect; inconclusive = small, poorly fitted or top-dose-only effect, or another doubt; inactive = no such curve, though single readings can be large; an effect the other way counts as inactive or inconclusive.
Legend:
[1] = Cytotoxicity counterscreen for NFkB agonists and antagonists (AID 624476); conditions: NFkB reporter cell line viability counterscreen; series mostly up to 46.1 µM;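 also: cells exposed to compound for 48 hours; % is scaled to controls: 0 for no effect and ±100 for the full control effect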
[2] = qHTS Assay for Identification of Small Molecule Agonists for NFkB Signaling Pathway. (AID 624478); conditions: NFkB pathway reporter cell assay, agonist mode, cells co-stimulated with 10 pM TNF alpha; series mostly up to 46.1 µM;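 also: compounds tested together with TNF alpha at its EC50 of 10 pM; 0% is about no effect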
Method in brief: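 Read-out: 460/530 nm emission at 405 nm excitation after 2 h LiveBLAzer loading; ME-180 NFkB-bla reporter cells exposed 5 h at 37 C to compounds with 10 pM TNF alpha final.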

[3] = qHTS Assay for Identification of Small Molecule Antagonists for NFkB Signaling Pathway. (AID 624479; calls by dose curve; also: % is scaled to controls: 0 for no effect and ±100 for the full control effect); conditions: NFkB pathway reporter cell assay, antagonist mode; series mostly up to 38.3 µM
[4] = qHTS Assay for Identifying Gametocytocidal Compounds (AID 743244); also: potency is read from the fitted curve at half-maximal effect;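 as to max response: % is scaled to controls: 0 for no effect and ±100 for the full control effect; actives lower the fluorescent signal which means gametocytes are killed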; conditions: P. falciparum 3D7 stage III-V gametocytes, alamarBlue, 72 h; max response: stronger effect = lower value
Method in brief: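 3D7 gametocytes, stages III–V, 20,000/well; cpd 72 h, 37 °C/5% CO2; + alamarBlue 24 h; fluor. Ex 525/Em 598.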

[5] = qHTS profiling of the MIPE4 collection as inhibitors of Plasmodium falciparum (3D7) proliferation (AID 743344; call rule not given here;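 also: scaled between DMSO vehicle wells and 0.29 µM artemisinin as full inhibition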); conditions: P. falciparum 3D7 in erythrocytes, SYBR Green DNA fluorescence, 72 h; at 28.5 µM (top of the series)
Method in brief: (§1)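 Parasite DNA was quantified by SYBR Green I fluorescence (ex 485, em 535 nm) after overnight lysis in saponin/Triton buffer at room temperature. Cultures at 0.3% parasitemia and 2.5% hematocrit were first exposed to compound for 72 h at 37 C; signals were normalised to artemisinin (0.29 uM) and vehicle wells.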

[6] = qHTS profiling of the MIPE4 collection as inhibitors of Plasmodium falciparum (DD2) proliferation (AID 743345; call rule not given here); conditions: P. falciparum Dd2 in erythrocytes, SYBR Green DNA, 72 h; at 28.5 µM (top of the series)
Method in brief: as §1

[7] = qHTS profiling of the MIPE4 collection as inhibitors of Plasmodium falciparum (DD2) proliferation (Rep 2) (AID 743346; call rule not given here); conditions: P. falciparum Dd2 in erythrocytes, SYBR Green DNA, 72 h; at 28.5 µM (top of the series)
Method in brief: as §1

[8] = qHTS profiling of the MIPE4 collection as inhibitors of Plasmodium falciparum (HB3) proliferation (AID 743347; call rule not given here;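 also: plate controls were DMSO vehicle wells for no effect and artemisinin wells for full effect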); conditions: P. falciparum HB3 in erythrocytes, SYBR Green DNA, 72 h; at 28.5 µM (top of the series)
Method in brief: as §1

[9] = Confirmation and Secondary Assay for Modulators of Hemoglobin Beta Chain Splicing at IVS2 654 locus (AID 910); conditions: HeLa EGFP-654 splicing reporter, GFP fluorescence, 48 h; series mostly up to 46.1 µM;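 also: HeLa cells stably carrying EGFP split by mutant beta-globin IVS2-654 intron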;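 also: potency is read from the fitted curve at half-maximal effect; potency of activators that raise GFP signal by restoring correct splicing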
Method in brief: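 HeLa cells stably expressing EGFP interrupted by β-globin IVS2-654 intron, seeded overnight in Opti-MEM/2% FCS, then treated 2 days at 37 °C. Restored splicing read as total peak GFP intensity per well by laser scanning cytometry (488 nm excitation, 500–520 nm emission); 500 nM antisense PNA as control.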

[10] = Confirmation and Secondary Assay for Modulators of Hemoglobin Beta Chain Splicing at IVS2 705 locus (AID 930); conditions: HeLa EGFP-705 splicing reporter, GFP fluorescence, 48 h; series mostly up to 46.1 µM;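 also: GFP fluorescence per well restored by corrected splicing of the IVS2-705 intron in EGFP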; also: potency is read from the fitted curve at half-maximal effect;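 as to activation: HeLa cells stably expressing the EGFP-705 splicing reporter; % of control where 0% means no effect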
Method in brief: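 Stable HeLa line with EGFP disrupted by mutant beta-globin intron 2 (705). Overnight attachment, then 2 days of compound at 37C, 5% CO2. Signal: peak GFP intensity summed over objects 5-250 µm.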

[11] = biological target: DNA dC->dU-editing enzyme APOBEC-3G (Homo sapiens) (UniProt Q9HC16); assay: qHTS for inhibitors of Vif-A3G interactions: Validation (AID 588379); conditions: Vif-A3G protein interaction assay; series mostly up to 46.1 µM; also: 0% is about no effect
Method in brief: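 Yellow fluorescence (Ex 488, Em 500-530) of Vif-coexpressing HeLa A3G-eYFP cells, scanned by Acumen cytometer, reports blocked A3G degradation. Cells plated at 700/well overnight at 37 deg C before compound addition, then a further overnight compound incubation at 37 deg C.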

[12] = biological target: Cytochrome P450 2D6 (Homo sapiens) (UniProt P10635); assay: qHTS Assay for Inhibitors and Substrates of Cytochrome P450 2D6 (AID 891); conditions: recombinant CYP2D6, luciferin-ME EGE luminescence; series mostly up to 57.1 µM; also: potency is read from the fitted curve at half-maximal effect; nearly all actives have a fitted effect of over 60% in size
Method in brief: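 Luminescent read-out of luciferin formed by 5 nM human CYP2D6 demethylating 30 uM Luciferin-ME EGE (Km level) over 60 min at room temperature after NADPH regeneration addition. Data normalized to full inhibition by 1.43 uM quinidine.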

[13] = biological target: Lysosomal acid glucosylceramidase (Homo sapiens) (UniProt P04062); assay: Glucocerebrosidase-p2 (AID 348; in the data active = potency below about 10 µM; also: potency is read from the fitted curve at half-maximal effect); conditions: purified GBA, blue fluorogenic substrate, 40 min
Method in brief: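 Normal human glucocerebrosidase (0.2 nM) with blue fluorogenic substrate (80 uM final) in citrate/phosphate pH 5.9 with 10mM sodium taurocholate, 0.01% tween-20; 40 min RT, NaOH/glycine stop; fluorescence Ex 365/Em 440; AC50 from a titration from 0.6 nM upwards.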

[14] = qHTS Assay for Identification of Small Molecule Agonists for Hypoxia Response Element Signaling Pathway (AID 914; active = well fitted activation curve with a large enough effect in the signal ratio, with a control signal flat, not every such curve was filed as active; the % refers to the signal ratio; also: % of control where 0% means no effect); conditions: ME-180 (cervical carcinoma) HRE-bla reporter, beta-lactamase ratio, CoCl2, 17 h; activation: stronger effect = higher value
Method in brief: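 Reporter activity (beta-lactamase, CCF4 460nm/530nm ratio) in HRE-bla ME-180 cells is recorded after 17 h compound exposure with EC50 CoCl2 at 37 degrees Celsius. AC50 values come from titration data.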

[15] = biological target: Cytochrome P450 2C19 (Homo sapiens) (UniProt P33261); assay: qHTS Assay for Inhibitors and Substrates of Cytochrome P450 2C19 (AID 899); conditions: recombinant CYP2C19, luciferin-H EGE luminescence; series mostly up to 57.1 µM; also: potency is read from the fitted curve at half-maximal effect; nearly all actives have a fitted effect of over 60% in size
Method in brief: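 Luminescent read-out of luciferin formed from Luciferin-H EGE (10uM, equal to KM). Enzyme 5nM in 50mM KPO4; compound added, 10 min at 37C, then NADPH regenerating system for 60 min at 37C. Full inhibition defined by 57uM ketoconazole.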

Lysosomal acid glucosylceramidase (Homo sapiens), sequence (P04062 whole entry, looked up): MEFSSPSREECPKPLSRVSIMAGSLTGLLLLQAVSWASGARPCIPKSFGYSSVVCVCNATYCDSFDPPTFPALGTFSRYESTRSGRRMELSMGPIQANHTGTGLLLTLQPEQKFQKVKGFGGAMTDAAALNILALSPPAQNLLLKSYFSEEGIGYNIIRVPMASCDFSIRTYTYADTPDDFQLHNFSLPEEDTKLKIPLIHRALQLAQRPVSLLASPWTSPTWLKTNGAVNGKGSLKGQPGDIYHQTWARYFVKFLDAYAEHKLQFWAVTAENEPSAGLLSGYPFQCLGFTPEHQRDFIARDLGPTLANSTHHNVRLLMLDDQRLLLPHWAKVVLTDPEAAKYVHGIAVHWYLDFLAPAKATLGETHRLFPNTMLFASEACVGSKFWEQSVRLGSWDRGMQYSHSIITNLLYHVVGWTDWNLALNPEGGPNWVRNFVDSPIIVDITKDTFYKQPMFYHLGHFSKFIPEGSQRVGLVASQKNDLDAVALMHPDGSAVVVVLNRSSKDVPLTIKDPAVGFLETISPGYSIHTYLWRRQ
DNA dC->dU-editing enzyme APOBEC-3G (Homo sapiens), sequence (Q9HC16 whole entry, looked up): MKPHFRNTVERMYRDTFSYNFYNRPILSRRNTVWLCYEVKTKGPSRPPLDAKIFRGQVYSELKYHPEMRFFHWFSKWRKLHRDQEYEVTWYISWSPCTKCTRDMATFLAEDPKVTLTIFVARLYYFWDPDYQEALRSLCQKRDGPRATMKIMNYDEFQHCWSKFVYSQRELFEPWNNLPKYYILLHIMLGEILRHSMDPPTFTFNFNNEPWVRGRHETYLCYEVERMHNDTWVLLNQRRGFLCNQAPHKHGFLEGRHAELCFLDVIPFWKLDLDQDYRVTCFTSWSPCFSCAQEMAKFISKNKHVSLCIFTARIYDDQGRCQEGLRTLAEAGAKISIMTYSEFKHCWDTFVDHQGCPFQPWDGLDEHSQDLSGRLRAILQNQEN
Cytochrome P450 2D6 (Homo sapiens), sequence (P10635 whole entry, looked up): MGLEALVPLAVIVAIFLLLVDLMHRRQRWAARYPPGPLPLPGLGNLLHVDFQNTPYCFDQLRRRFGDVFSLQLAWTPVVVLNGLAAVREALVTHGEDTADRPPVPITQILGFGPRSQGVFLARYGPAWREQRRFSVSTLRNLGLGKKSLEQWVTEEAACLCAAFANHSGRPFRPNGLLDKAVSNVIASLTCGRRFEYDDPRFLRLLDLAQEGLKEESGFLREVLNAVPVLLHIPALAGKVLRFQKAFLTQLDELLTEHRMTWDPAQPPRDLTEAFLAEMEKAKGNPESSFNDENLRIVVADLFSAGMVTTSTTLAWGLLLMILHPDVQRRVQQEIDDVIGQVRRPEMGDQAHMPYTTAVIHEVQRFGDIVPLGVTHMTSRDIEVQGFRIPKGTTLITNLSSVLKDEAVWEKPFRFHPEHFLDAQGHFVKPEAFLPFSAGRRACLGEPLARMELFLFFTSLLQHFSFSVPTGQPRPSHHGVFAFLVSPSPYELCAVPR
Cytochrome P450 2C19 (Homo sapiens), sequence (P33261 whole entry, looked up): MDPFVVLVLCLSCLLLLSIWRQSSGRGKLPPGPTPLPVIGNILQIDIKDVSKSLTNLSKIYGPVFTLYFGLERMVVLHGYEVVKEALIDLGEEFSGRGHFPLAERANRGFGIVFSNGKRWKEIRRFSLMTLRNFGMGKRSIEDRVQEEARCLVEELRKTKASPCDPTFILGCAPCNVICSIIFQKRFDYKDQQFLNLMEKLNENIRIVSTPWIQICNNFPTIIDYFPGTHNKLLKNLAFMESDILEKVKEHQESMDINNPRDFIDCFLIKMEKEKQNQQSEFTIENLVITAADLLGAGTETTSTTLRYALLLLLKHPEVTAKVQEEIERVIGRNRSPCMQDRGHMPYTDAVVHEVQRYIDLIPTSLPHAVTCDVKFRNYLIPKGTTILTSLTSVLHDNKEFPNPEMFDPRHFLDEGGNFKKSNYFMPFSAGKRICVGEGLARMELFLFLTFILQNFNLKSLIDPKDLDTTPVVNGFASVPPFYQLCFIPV

CCC(C)n1ncn(-c2ccc(N3CCN(c4ccc(OCC5COC(Cn6cncn6)(c6ccc(Cl)cc6Cl)O5)cc4)CC3)cc2)c1=O (stereo unspecified)
outcome [1]: inactive
outcome [2]: inactive
outcome [3]: inactive

N[C@@H](C(=O)N[C@@H]1C(=O)N2C(C(=O)O)=C(Cl)CC[C@H]12)c1ccccc1
max response [4]: 3.49% (inactive)

Nc1cccc(-c2csc(NC(=O)CCCCCCC(=O)NO)n2)c1
parasite growth, % of DMSO control [5]: 5.04%
parasite growth remaining, % of DMSO control (lower = more inhibition) [6]: 7.08%
parasite growth, % of control (lower = inhibition) [7]: 11.6%
growth, % of control [8]: 8.11%

COc1c2ccoc2cc2oc(=O)ccc12
Potency [9]: inactive
Potency [10]: inactive
outcome [11]: inactive

COc1cc(/C=C/C(=O)N2CCC=CC2=O)cc(OC)c1OC
Potency [9]: inactive
Potency [10]: inactive

CN1CC[C@H](CN2c3ccccc3Sc3ccccc32)C1
Potency [12]: 0.126 µM (active)
Potency [4]: 18.7 µM (active)

C/C=C\c1ccc(OC)cc1
Potency [9]: inactive
Potency [10]: inactive

CC(C)=CCCC(C)CCO (stereo unspecified)
outcome [11]: inactive

COc1ccccc1CNc1ncnc2ccc(-c3cccc(NS(C)(=O)=O)c3)cc12
Potency [13]: > 11.4 µM (inactive)

COCCn1c(=O)c(-c2cccs2)nc2cnc(N3CCNCC3)nc21
Potency [13]: > 11.4 µM (inactive)

NC1=NC(S)C2N=CN=C2N1 (stereo unspecified)
Potency [9]: 2 µM (active)
Potency [10]: 5.01 µM (active)

S=C1NC=NC2N=CNC12 (stereo unspecified)
Potency [9]: 3.16 µM (active)
Potency [10]: 3.16 µM (active)

CN(C)c1nc(-c2ccc3c(c2)OCO3)nc2ccccc12
Potency [13]: > 11.4 µM (inactive)

COc1cccc(-c2nc(N(C)C)c3ccccc3n2)c1
Potency [13]: > 11.4 µM (inactive)

O=C(O)c1cc(O)c2c(c1)[C@H]([C@H]1c3cc(C(=O)O)cc(O)c3C(=O)c3c(O[C@@H]4OC(CO)C(O)C(O)C4O)cccc31)c1cccc(O[C@@H]3OC(CO)C(O)C(O)C3O)c1C2=O (stereo partly specified)
Potency [9]: inactive
Potency [10]: inactive

CCCCCCCCCCCCCCCCn1cc[n+](Cc2ccccc2)c1C
parasite growth, % of DMSO control [5]: 5.58%
parasite growth remaining, % of DMSO control (lower = more inhibition) [6]: 6.21%
parasite growth, % of control (lower = inhibition) [7]: 8.98%
growth, % of control [8]: 5.99%

COc1ccccc1CNc1nc(-c2ccc(C(=O)N(C)C)cc2)nc2ccccc12
Potency [13]: > 11.4 µM (inactive)
activation [14]: 25.3% (inactive)

COc1ccc2[nH]cc(CCNc3cc(-c4cccc(C#N)c4)ncn3)c2c1
Potency [13]: > 11.4 µM (inactive)
Potency [15]: 7.94 µM (active)

— PubChem BioAssay (NCATS)
